Test results published in the supplement of paper PMC6555819.

Assays:
Assay in all cases: PBM binding z-score (relative to random genomic background probes); higher = stronger binding; sequences stand for … in GC…GCGATTGACAGCGTAGAATGAAGG
[1] = tested on: PPARg:RXRa DBDmut IVT, anti-RXR (DBD mutation: RXRa K156A/R161A, NR concentration 270 nM, RXRa partner concentration 90 nM)
Summary of the method: (§1)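 For binding z-scores, the reference was random background probes on custom Agilent 4×180K protein-binding microarrays. These arrays were incubated 1 h with ligand-free nuclear receptor dimers in PBS pH 7.4, 2% milk, 0.02% Triton X-100, 1 mM DTT, 0.2 mg/mL BSA and 0.4 mg/ml salmon testes DNA. Fluorescence was scanned after antibody detection of each partner (one per run) and regression-normalized.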

[2] = tested on: PPARg:RXRa IVT, anti-PPARg (NR concentration 270 nM, RXRa partner concentration 90 nM)
Summary of the method: as §1

[3] = tested on: PPARg DBDmut:RXRa IVT, anti-PPARg (DBD mutation: PPARg1 K132A/R137A, NR concentration 270 nM, RXRa partner concentration 90 nM)
Summary of the method: as §1

[4] = tested on: PPARg DBDmut IVT, anti-PPARg (DBD mutation: PPARg1 K132A/R137A, NR concentration 270 nM)
Summary of the method: as §1

[5] = tested on: PPARg homodimer (NR concentration 180 nM)
Summary of the method: as §1

[6] = tested on: PXR:RXRa (NR concentration 270 nM, RXRa partner concentration 90 nM)
Summary of the method: as §1

[7] = tested on: PXR homodimer (NR concentration 270 nM)
Summary of the method: as §1

[8] = tested on: RARa:RXR (NR concentration 270 nM, RXRa partner concentration 90 nM)
Summary of the method: as §1

[9] = tested on: RARa homodimer (NR concentration 270 nM)
Summary of the method: as §1

[10] = tested on: RARb:RXRa (NR concentration 270 nM, RXRa partner concentration 90 nM)
Summary of the method: as §1

[11] = tested on: RARb homodimer (NR concentration 270 nM)
Summary of the method: as §1

[12] = tested on: RARg:RXRa (NR concentration 270 nM, RXRa partner concentration 90 nM)
Summary of the method: as §1

[13] = tested on: RARg homodimer (NR concentration 270 nM)
Summary of the method: as §1

[14] = tested on: RXRa DBDmut IVT, anti-RXR (DBD mutation: RXRa K156A/R161A, NR concentration 90 nM)
Summary of the method: as §1

[15] = tested on: RXRa homodimer (NR concentration 180 nM)
Summary of the method: as §1

[16] = tested on: THRa:RXRa (NR concentration 90 nM, RXRa partner concentration 90 nM)
Summary of the method: as §1

[17] = tested on: THRa homodimer (NR concentration 90 nM)
Summary of the method: as §1

[18] = tested on: VDR homodimer (NR concentration 270 nM)
Summary of the method: as §1

| Sequence | PBM binding z-score [1] | PBM binding z-score [2] | PBM binding z-score [3] | PBM binding z-score [4] | PBM binding z-score [5] | PBM binding z-score [6] | PBM binding z-score [7] | PBM binding z-score [8] | PBM binding z-score [9] | PBM binding z-score [10] | PBM binding z-score [11] | PBM binding z-score [12] | PBM binding z-score [13] | PBM binding z-score [14] | PBM binding z-score [15] | PBM binding z-score [16] | PBM binding z-score [17] | PBM binding z-score [18] |
| --- | --- | --- | --- | --- | --- | --- | --- | --- | --- | --- | --- | --- | --- | --- | --- | --- | --- | --- |
| CTCGAGAGGTCGTGCTCAGGTGAGTATACCAAAC | 0.51 | 1.53 | -0.297 | -0.226 | 0.544 | 3.09 | 0.214 | 3.6 | -0.876 | 2.79 | 2.12 | 4.24 | 2.53 | 2.74 | 3.82 | 4.08 | 1.06 | 1.49 |
| AGTCAAAGTTCATCTAGGTAACGCAAGATATGCT | 0.815 | 4.11 | 1.46 | 1.49 | 3.03 | 5.12 | 6.5 | 3.76 | 1.42 | 5.03 | 3.95 | 5.4 | 6.01 | 4.76 | 4.57 | 3.08 | 0.274 | 5.06 |
| CCTACTGGGCCATCAGGTCATTGCTATCAACGTT | 4.86 | 4.95 | 0.318 | -0.34 | 1.02 | 1.75 | 0.209 | 2.17 | -0.0297 | 2.35 | 2.55 | 2.04 | 1.77 | 0.254 | 1.37 | 3.24 | 2.94 | 1.62 |
| GATACAGGGTCAAAGCCAGAGTACGCGTATTGAT | 2.68 | 3.63 | 1.47 | 0.035 | 2.25 | 3.75 | 0.314 | 4.76 | 0.583 | 4.03 | 2.86 | 5.42 | 4.41 | 3.04 | 5.84 | 3.25 | 0.312 | 2.99 |
| ATCTCTAGGTAAGGCTCAGTTCAGTGAAGAACGC | 1.94 | 1.3 | 0.628 | 1.33 | 0.996 | 0.855 | 1.22 | 0.496 | 0.033 | 0.228 | 0.805 | 0.0838 | -0.0338 | 0.317 | -0.0677 | 0.831 | 0.732 | 1.36 |
| CCGACTGGGGCAAGGTTACCCTAACGCACAGCCA | 2.55 | 3.74 | -0.273 | -0.891 | 0.107 | 0.232 | -0.208 | 0.791 | -0.576 | 1.58 | 1.51 | 0.945 | 1.06 | -0.485 | 1.08 | 1.47 | 0.84 | -0.188 |
| TTACCAAGGTGAAAGGTTGTTGATGCACGCCTTG | 2.7 | 4.17 | 0.253 | 0.316 | 0.571 | 1.28 | -0.373 | 2.32 | 0.397 | 1.63 | 0.999 | 1.65 | 0.911 | 0.0428 | 2.58 | 2.15 | 0.748 | 0.0809 |
| TTGCCAAGGTGAAGGTCGTTGATCCCTCTGTAGA | 1.25 | 2.3 | -1.04 | -0.656 | 0.119 | 1.21 | -0.362 | 1.6 | -0.87 | 2.08 | 1.62 | 1.23 | 1.02 | 0.0935 | 1.68 | 2.31 | 0.87 | 0.534 |
| TCTATTAGTAGATTAGGGCAACCGAAACAGCGGA | 2.26 | 1.17 | 0.69 | 0.0955 | 0.0523 | 0.229 | 0.0465 | 0.245 | 0.073 | 0.344 | 0.21 | 0.245 | 0.496 | 0.901 | 0.284 | 0.399 | -0.319 | -0.419 |
| CCAGACGGGTGAGAAGGTAACTCAGCCTCGATTA | 0.114 | 0.156 | -1.55 | -1.37 | 0.298 | -0.708 | -0.553 | -0.463 | -0.518 | -0.128 | -0.188 | 0.0516 | 0.0574 | -0.845 | 0.0255 | -0.158 | -0.508 | -0.29 |
| CGAACTACGTCAGAACAGGACAGTGAAGGATGAT | -0.549 | -0.508 | 0.627 | 0.733 | 0.0908 | -0.524 | -0.0465 | -0.592 | -0.0605 | -0.283 | -0.0991 | -0.0189 | 0.316 | 0.247 | -0.063 | 0.397 | -0.497 | -0.159 |
| TTACCAAGGGGAGCTGAGGTCGTTGATCCAACTC | 0.0938 | 0.219 | -0.939 | -0.633 | -0.405 | 2.35 | 0.544 | 1.03 | -0.882 | 0.604 | 0.704 | 0.0282 | -0.439 | 0.656 | 0.726 | 3.71 | 1.49 | 1.86 |
| ATAGGTAGGTTAGCTGGGGTCATTCAGACTAGGC | 2.88 | 2.9 | 1.18 | 0.716 | 3.23 | 6.38 | 4.41 | 5.88 | 1.73 | 3.2 | 4.09 | 4.35 | 3.5 | 2.2 | 5.46 | 5.2 | 3.51 | 5.44 |
| TCTATTAGTCGAAGGGCAACCGACGAGTCCGTTT | 2.28 | 0.642 | 0.468 | 0.866 | 0.702 | 0.597 | 0.535 | 0.379 | 0.63 | 1.36 | 1.15 | 0.394 | 0.638 | 1.56 | 0.534 | 0.187 | -0.0492 | 1.35 |
| CGAAGTAGGTCATCCAGGACAGTGAATACATTGA | 8.36 | 8.63 | 3.1 | 2.28 | 2.17 | 2.56 | 1.49 | 3.08 | 0.771 | 3.82 | 3.03 | 4.24 | 4.88 | 2.13 | 3.36 | 3.64 | 1.46 | 2.37 |
